Screening data: PubChem BioAssay, several laboratories
This is a sample that favours compounds with a hit; in the whole collection about 32% have one here.
PostGolgi ctrl = growth of the yeast control strain, post-Golgi counter-screen; efflux-deficient yeast background strain, growth absorbance A615, 16 h; inhibition, % at 10 µM; 5% of 98,000 active
CYP2C9 inhib = blocks human cytochrome P450 2C9 | P11712 | 20% of 96,000 active | CYP2C9 Supersomes, luciferin-H conversion, luminescence | AID 777 | inhibition, % at 5 µM;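 active = blocking of liver enzyme CYP2C9 beyond about 50% at 5 µM, limit read from the data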
Target sequence (P11712 whole entry, looked up): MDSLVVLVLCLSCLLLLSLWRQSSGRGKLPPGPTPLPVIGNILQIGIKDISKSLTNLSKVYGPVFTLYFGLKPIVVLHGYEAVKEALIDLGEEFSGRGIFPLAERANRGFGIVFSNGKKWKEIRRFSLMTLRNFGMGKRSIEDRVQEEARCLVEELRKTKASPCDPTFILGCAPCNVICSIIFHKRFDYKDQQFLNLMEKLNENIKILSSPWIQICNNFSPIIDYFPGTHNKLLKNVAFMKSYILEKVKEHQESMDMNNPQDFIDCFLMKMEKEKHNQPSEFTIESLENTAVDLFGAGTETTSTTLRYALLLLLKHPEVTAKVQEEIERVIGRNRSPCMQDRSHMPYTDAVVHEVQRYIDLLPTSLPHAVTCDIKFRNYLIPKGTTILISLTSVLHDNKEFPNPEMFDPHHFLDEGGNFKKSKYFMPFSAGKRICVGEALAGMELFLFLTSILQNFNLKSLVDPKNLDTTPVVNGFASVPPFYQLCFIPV
CYP2C9 activ = CYP2C9 (human) activation; activation factor at 5 µM; P11712; 1.4% of 96,000 active; recombinant CYP2C9, luciferin-H conversion, luminescence; hits give high values; factor 1 = untreated enzyme, 0 = blocked;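 active = activation factor of 2 or more for CYP2C9 at a 5 µM dose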;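 also: 0 = sulfaphenazole-blocked wells and 1 = vehicle-only wells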
CYP2C19 inhib = blocks human cytochrome P450 2C19; P33261; CYP2C19 Supersomes, luciferin-H EGE luminescence, 30 min; inhibition, % at 5 µM; 21% of 96,000 active; AID 778;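 active = CYP2C19 inhibition above a set limit at 5 µM in the primary screen, cut at about 50% in these data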;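 also: plate controls were negative control wells for no effect and 2.5 mM tranylcypromine positive control for full effect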
CYP2C19 act = increases human CYP2C19 enzyme activity | P33261 | recombinant CYP2C19, luciferin-H EGE luminescence; hits give high values; 0 = fully inhibited enzyme, 1 = untreated enzyme | activation factor at 5 µM | 96,000 tested, under 10 active;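 active = activation factor of at least 2 at 5 µM in the primary screen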;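 also: 0 = wells with 2.5 mM tranylcypromine and 1 = vehicle-only wells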
PostGolgi yeast = growth inhibition of a yeast mutant, post-Golgi transport screen | 0.9% of 98,000 active | inhibition, % at 10 µM | post-Golgi transport phenotypic cell assay;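 also: yeast cells grown in 1536-well plates; yeast grown about 18 h at 30C before absorbance read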
* marks the source's active call; other numbers are inactive results; . = not tested or not shown. Rule as the data show it, unless noted: active = inhibition above about 30%; inactive = the rest.

SMILES | PostGolgi ctrl | CYP2C9 inhib | CYP2C9 activ | CYP2C19 inhib | CYP2C19 act | PostGolgi yeast
O=C1/C(=C\c2ccccc2)CCc2c1[nH]c1ccccc21 | 10 | 26 | 0.7 | 91* | 0.1 | -7
O=c1[nH]c2ccc(S(=O)(=O)N3CCN(c4ccccc4F)CC3)cc2s1 | 31* | 3 | 1 | 38 | 0.6 | -5
COc1ccc(C(=O)Cn2nnc(-c3ccccc3F)n2)cc1 | 17 | -41 | 1.4 | 55* | 0.5 | -2
COc1cc(C)c(S(=O)(=O)N2CCOCC2)cc1C(C)C | 0 | 10 | 0.9 | 53* | 0.5 | -2
COc1ccc(OC)c(NC(=O)CSCC(=O)O)c1 | 4 | -4 | 1 | 10 | 0.9 | 3
COc1cc2c(cc1OC)CN(C(=O)COc1ccc(C)c(C)c1)CC2 | 9 | 62* | 0.4 | 72* | 0.3 | 4
CC(Cc1ccccc1)NC(=O)CSc1nc2nc3c(cc2c(=O)n1-c1ccccc1)COC(C)(C)C3 (stereo not given) | 0 | 8 | 0.9 | 0 | 1 | -4
Cc1ccc2[nH]c3c(c2c1)CC/C(=C/c1ccccc1)C3=O | 7 | 29 | 0.7 | 40 | 0.6 | -8
O=C(Cc1cccs1)NCc1cccs1 | 10 | 14 | 0.9 | 46 | 0.5 | 1
CCOC(=O)n1c(=O)n(Cc2ccc(Cl)cc2Cl)c2ccccc21 | 34* | 19 | 0.8 | 63* | 0.4 | -11
C=CCN(CC=C)C(=S)NC(=O)c1ccc(OC)c(Br)c1 | 13 | 11 | 0.9 | 74* | 0.3 | 4
Cc1ccc(-c2onc3ccc(C4(C)OCCO4)cc23)cc1 | 15 | 54* | 0.5 | 60* | 0.4 | 15
O=C(NC1CCCCC1)c1cccc(Cn2cc(Cl)cn2)c1 | 1 | 12 | 0.9 | 3 | 1 | 0
O=C(Cn1cnc2ccccc21)NCc1ccccc1 | 6 | 2 | 1 | 28 | 0.7 | -2
Cc1oc(-c2ccccc2F)nc1CS(=O)(=O)CC(=O)N1CCc2ccccc21 | 10 | 21 | 0.8 | -16 | 1.2 | -6
COc1cccc(NC(=O)CCS(=O)(=O)c2cccs2)c1 | 11 | 58* | 0.4 | 60* | 0.4 | 7
Cc1cccnc1-n1c(CCN2C(=O)c3ccccc3C2=O)nc2ccccc2c1=O | . | 7 | 0.9 | 38 | 0.6 | .
CC(=O)c1cc(C#N)c(SCc2ccccc2)nc1C | 28 | -3 | 1 | 24 | 0.8 | 7
CCCCc1nc(NCCN2CCOCC2)c(C#N)c2c1COC(C)(C)C2 | 102* | 69* | 0.3 | 28 | 0.7 | 15
Cc1cc(=O)oc2cc(OCC#N)ccc12 | -5 | -16 | 1.2 | -22 | 1.2 | 0
CCOC(=O)N1CCN(Cc2nc(-c3ccc(C)cc3)no2)CC1 | 3 | 6 | 0.9 | 1 | 1 | 2
Cc1ccc(C)c(N2CCN(C(=O)C3CCCN(S(=O)(=O)c4c(C)[nH]c(=O)[nH]c4=O)C3)CC2)c1 (stereo not given) | 1 | 33 | 0.7 | 44 | 0.6 | 3
COc1cccc(/C(O)=C2/C(=O)C(=O)N(Cc3cccnc3)C2c2ccco2)c1 (stereo not given) | -7 | 89* | 0.1 | 14 | 0.9 | 3
COc1ccccc1NC(=O)CN1CCN(C2c3ccccc3-c3ccccc32)CC1 | 27 | 96* | 0 | 81* | 0.2 | 3
O=C(O)Cc1ccc(C(=O)c2cccs2)s1 | 3 | 4 | 1 | 8 | 0.9 | -1
SMILES | PostGolgi ctrl | CYP2C9 inhib | CYP2C9 activ | CYP2C19 inhib | CYP2C19 act | PostGolgi yeast
O=C(O)CSc1nnnn1-c1ccccc1 | -3 | 3 | 1 | 6 | 0.9 | 0
Fc1ccc(-c2ccnc3nc(N4CCOCC4)nn23)cc1 | 5 | -3 | 1 | 18 | 0.8 | -10
O=C(NCc1ccco1)c1ccc(S(=O)(=O)N2CCCc3ccccc32)cc1 | 2 | 76* | 0.2 | 67* | 0.3 | -15
Cc1ccc(-c2cc(C(F)(F)F)n3ncc(C(=O)NCc4ccco4)c3n2)cc1 | 7 | 54* | 0.5 | 32 | 0.7 | 1
COCCn1c(SCC(=O)Nc2ccc(S(=O)(=O)N(C)C)cc2)nc2ccccc21 | 11 | -13 | 1.1 | -28 | 1.3 | -5
O=C1CC(c2ccc(S(=O)(=O)NC3CC3)cc2)CN1 (stereo not given) | 2 | 9 | 0.9 | -15 | 1.2 | -1
Cc1ccc(C(=O)N2CCN(c3ccc(NC(=S)NC(=O)Cc4ccccc4)cc3)CC2)cc1 | 2 | 52* | 0.5 | 30 | 0.7 | -1
Cc1c(N2C(=O)/C(=C3/C(=O)N(C)c4ccccc43)SC2=S)c(=O)n(-c2ccccc2)n1C | 8 | 35 | 0.6 | 29 | 0.7 | -1
CCOc1cc(S(=O)(=O)NCCc2ccccc2C)c(OCC)cc1-n1cnnn1 | 8 | 89* | 0.1 | 84* | 0.2 | 0
CC1(C)Cc2c(c(-c3ccccc3)[nH]c(=O)c2C#N)CS1 | 9 | -22 | 1.2 | 27 | 0.7 | 0
Cc1ccc(OCC(O)Cn2c(NCCc3ccccc3)nc3c2c(=O)[nH]c(=O)n3C)cc1 (stereo not given) | 5 | 42 | 0.6 | 51* | 0.5 | -1
CCOC(=O)c1ccc(N=c2sc(C(=O)OC)cc(=O)n2CCCN2CCOCC2)cc1 | 2 | 27 | 0.7 | 38 | 0.6 | -9
Cc1oc(-c2nc3ccccc3n2C)cc1C(=O)c1ccccc1 | 34* | . | . | . | . | 5
Cc1occc1C(=O)Nc1cc(C(F)(F)F)ccc1Cl | 2 | -8 | 1.1 | 12 | 0.9 | 0
Cc1cc2oc(=O)cc(CSc3nc(N)cc(N)n3)c2cc1C(C)C | 27 | 77* | 0.2 | 0 | 1 | 3
OCCN(Cc1ccccc1)Cc1cccc(F)c1 | 2 | 16 | 0.8 | 70* | 0.3 | -9
CCC(C)N1CC(O)=C(c2nc3ccccc3[nH]2)C1=N (stereo not given) | 14 | 38 | 0.6 | 84* | 0.2 | 0
COC(=O)c1ccsc1NC(=O)CN1CCN(Cc2ccc3c(c2)OCO3)CC1 | 6 | 56* | 0.4 | 46 | 0.5 | -1
N#Cc1c(C(F)(F)F)cc(-c2ccccc2)nc1SCc1nc(N)nc(N2CCOCC2)n1 | 45* | 80* | 0.2 | 81* | 0.2 | -2
Cc1cccc2cc(CN(CC3CCCO3)S(=O)(=O)c3ccccc3)c3nnnn3c12 (stereo not given) | . | -6 | 1.1 | -15 | 1.1 | .
CC1(C)CC(=O)c2sc(N3CCCCC3)nc2C1 | -3 | 26 | 0.7 | 58* | 0.4 | 12
CSCCC(NC(=O)COc1ccccc1)C(=O)N1CCN(c2ccccc2F)CC1 (stereo not given) | 1 | 78* | 0.2 | 74* | 0.3 | -3
